# Source: PubChem BioAssay (The Scripps Research Institute Molecular Screening Center)
# hcDAF12 agonist = H. contortus DAF-12 nuclear receptor activators, primary screen, cell-based, luminescence, HEK293, lit1-tk-luc reporter | activation, % at 6.8 µM | 370,000 tested, 1.4% active | HEK293 hcDAF-12 lit1-tk-luc reporter; 0% DMSO, 100% Δ7-dafachronic acid;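 active = activation above the mean of all tested compounds plus 3 SD, cut at about 5.5% in these data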;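 note: 100% = response to 3 µM Δ7-dafachronic acid high control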
# ssDAF-12 act = S. stercoralis DAF-12 nuclear receptor activators, primary screen, cell-based, luminescence, HEK293, GRIP1 co-expression, lit1-tk-luc; 370,000 tested, 1% active; Nuclear hormone receptor DAF-12 (Strongyloides stercoralis); HEK293 ssDAF-12/GRIP1 lit1-tk-luc reporter; % of 3 µM dafachronic acid response; activation, % at 6.8 µM;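 active = activation above the mean over all tested compounds plus 3 SD, cut at about 0.9% in these data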;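 note: 0% = DMSO-only wells and 100% = 3 µM delta7-dafachronic acid wells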
# DAX1 inh-1 = DAX1 (NR0B1) inhibitors on StAR promoter, primary screen, cell-based, luminescence, SF-1 (NR5A1), full-length DAX-1; HEK293T StAR-luciferase reporter, SF-1/DAX-1 repression relief; inhibition, % at 6.8 µM; 370,000 tested, 1.1% active; AID 652010, 2013;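 active = inhibition above the mean over all tested compounds plus 3 SD, cut at about 3.6% in these data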;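 note: 0% = DAX-1 cells with DMSO and 100% = cells lacking DAX-1 with DMSO; higher inhibition means more luminescence from relief of DAX-1 repression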
# hgDAF-12 ag = H. glycines DAF-12 receptor agonists, primary screen, cell-based, luminescence, HEK293, GAL4 fusion, UAS-luciferase; HEK293 GAL4-hgDAF12 UAS-luciferase reporter, agonist luminescence; normalized to butyrate control; activation, % at 6.8 µM; 370,000 tested, 1.8% active;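 active = activation above a cutoff set at the mean of all screened compounds plus 3 SD, cut at about 10% in these data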;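 note: 0% = DMSO wells and 100% = sodium butyrate wells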
# FXN GAA850 act = FXN promoter activators, primary screen, cell-based, luciferase luminescence, HEK293 lucGAA850; 360,000 tested, 0.56% active; HEK293 lucGAA850 FXN promoter luciferase reporter, 24 h; percent of 10 µM SAHA response; activation, % at 6 µM; AID 540364, 2011;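 active = activation above the average of all compounds screened plus 3 SD, cutoff fixed separately per campaign, cut at about 7.5% in these data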;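 note: 0% = DMSO wells and 100% = 10 µM SAHA wells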
# DAX1 inh-2 = DAX1 (NR0B1) inhibitors, primary screen, cell-based, HEK293, Gal4-DAX1, luciferase luminescence | Nuclear receptor subfamily 0 group B member 1 (Homo sapiens), P51843 | AID 504766, 2011 | HEK293 Gal4-DAX1 luciferase reporter | 340,000 tested, 0.99% active | inhibition, % at 6.75 µM;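 active = inhibition above the mean over all tested compounds plus 3 SD, cut at about 4.2% in these data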;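 note: 0% = DAX1-transfected cells with DMSO and 100% = empty-vector control cells with DMSO; inhibition shows as a rise in luminescence from relieved DAX1 repression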
# Target sequence (P51843 207-470 limits assumed): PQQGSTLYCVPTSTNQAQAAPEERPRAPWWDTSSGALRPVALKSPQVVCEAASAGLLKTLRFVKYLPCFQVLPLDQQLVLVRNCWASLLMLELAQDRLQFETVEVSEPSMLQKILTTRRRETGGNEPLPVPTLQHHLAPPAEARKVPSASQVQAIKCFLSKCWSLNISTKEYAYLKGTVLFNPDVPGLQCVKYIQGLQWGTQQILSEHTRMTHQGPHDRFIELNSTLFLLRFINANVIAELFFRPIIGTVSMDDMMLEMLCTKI
# * marks the source's active call; other numbers are inactive results; nt = no result given. In the library only some 4.5% were active in any assay of this set; here they are far more common.
SMILES,hcDAF12 agonist,ssDAF-12 act,DAX1 inh-1,hgDAF-12 ag,FXN GAA850 act,DAX1 inh-2
CN1CCCN(C(=O)CSc2nnc(-c3cccnc3)n2C2CCCCC2)CC1,3,-1,2,-3,nt,nt
COc1ccc(CC2(CO)CCN(Cc3cnn(-c4ccccc4OC)c3)CC2)cc1,-3,-2,0,-4,0,5.8*
COC(=O)c1n[nH]c2ccccc12,6.2*,1.0*,1,2,1,0
CNC(=S)NNC(=O)c1sccc1C,0,-1,0,-2,4,-1
COc1ccc(NC(=O)C(=S)NC2CCCCC2)cc1,1,-1,3,12*,7,2
CC(=O)CC[C@H]1CC[C@]2(CCCN(C(=O)C3CCCC3)C2)O1,4,-1,0,2,nt,nt
Fc1cccc(/C=N/Nc2nccnc2Cl)c1,4,1,2,13*,4,3
C=CCNc1nc(-c2ccc([N+](=O)[O-])cc2)cs1,1,-1,0,12*,3,-1
O=C(O)c1cccc2c1-c1ccc([N+](=O)[O-])cc1C2=O,0,0,0,2,-1,-1
CC1CCC2(CCC(=O)N2CCCOC(=O)Nc2cccc(C(F)(F)F)c2)CC1 (stereo unspecified),1,-2,0,0,nt,nt
COCCNC(=O)Cn1nc(-c2ccccc2)c2ccccc2c1=O,-3,-1,0,1,-1,0
Cc1ccc(S(=O)(=O)N(C)C)cc1NC(=O)c1ccc2ccccc2n1,2,1.1*,0,5,4,2
CCc1ccc(NC(=O)CSc2nnc(Cc3cccn3C)n2-c2ccc(OC)cc2)cc1,0,0,1,-2,0,4.7*
COc1ccc(C(=O)Cc2ccc3c(c2)OCO3)c(O)c1,4,1.4*,3,9,4,1
CC(C)(C)c1cc[n+](-c2[nH]c(=O)sc2/C=N/N=C(\[O-])c2cccnc2)cc1,3,-1,1,0,0,1
Cc1nc2ccc(NC(=O)c3ccccc3)cc2s1,2,-1,2,11*,4,3
CCNC(=S)NNC(=O)CC(C)C,0,-2,0,-1,0,6.7*
CC(C)(C)NC(=O)Cn1c(SCC(=O)NC2CC2)nc2ccccc21,-1,0,0,-2,0,4.7*
CCc1cc(C(=O)Cc2nc3ccccc3s2)c(O)cc1OCC(=O)O,4,0.9*,1,0,4,0
CCN(CC)c1ccc(/C=N/NC(=O)c2ccc3nc[nH]c3c2)cc1,-2,-1,0,1,0,-1
C[C@@H]1CN([C@H](C)CO)C(=O)CCCn2nncc2CO[C@H]1CN(C)C(=O)Nc1ccc2c(c1)OCCO2,5,1.5*,0,7,nt,nt
Cc1ccc(NC(=O)C2(c3ccccc3)CCOCC2)c([N+](=O)[O-])c1,3,0,0,-1,4,0
Cn1nc(C(=O)Nc2ccc(S(=O)(=O)Nc3ncccn3)cc2)ccc1=O,-2,-1,0,4,-3,5.1*
Cn1c(SCC(=O)Nc2ccccc2)nc2c([nH]c3ccccc32)c1=O,1,-1,0,1,-2,0
Cc1cc([N+](=O)[O-])nn1CC(=O)N(C)C1CCCCC1,6.3*,1,0,0,-2,2
COc1cc2c(cc1OC)CN(S(=O)(=O)c1ccc3c(c1)OCCO3)CC2,-2,-2,-1,-4,3,2
